PubChem BioAssay (Tox21)
Inconclusive results are not listed. Active and inactive are the calls of the source. Calls come from the whole dose curve; as a rule, active = well fitted activation curve with a large enough effect in the repeat runs; inconclusive = weak or mixed curves; inactive = flat fitted curve, though single readings scatter.

assay: A CellTox Green Cytotoxicity Assay to monitor cytotoxicity in HepG2 cells - 32 hour (AID 1224883); settings: CellTox Green fluorescence; series mostly up to 76.8 µM; cytotoxicity increase: at the top concentration; note: nearly all actives have a fitted effect of over 50% in size
Method in brief: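 First, HepG2 cells (600/well) mixed with reagent were plated; second, after 5 h at 37 C they received compounds via pintool; third, fluorescence was measured at 0 h through 40 h at 8 h intervals.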
% is set by controls: 0 for no effect and ±100 for the full control effect.

Row | Structure (SMILES) | cytotoxicity increase
1 | COc1ccc2c(c1)c1c3n2CCN(C)C3=NCC1 | -0.976% [at 35.3 µM] (inactive)
2 | Cn1c(=O)c2[nH]c(Br)nc2n(C)c1=O | -11.8% [at 35.3 µM] (inactive)
3 | CC(=O)C1C(=O)C=C(C)OC1=O (stereo unspecified) | -4.72% (inactive)
4 | CN(C)CCN(C)CCO | 3.31% (inactive)
5 | CC(C)C1OCCN1CCOC(=O)NCCCCCCNC(=O)OCCN1CCOC1C(C)C (stereo unspecified) | 14.5% (inactive)
6 | CC(=O)O[C@H]1C[C@@H]2CC[C@@]1(C)C2(C)C | 6.72% (inactive)
7 | CN1C[C@@H]2C[C@H]1CN2c1cc2c(cc1F)c(=O)c(C(=O)O)cn2C1CC1 | 0.396% [at 15.8 µM] (inactive)
8 | CC1(C)CC(OC(=O)CCCCCCCCC(=O)OC2CC(C)(C)NC(C)(C)C2)CC(C)(C)N1 | -10.5% [at 15.8 µM] (inactive)
9 | C=Cc1ccc(C(C)(C)C)cc1 | 25.2% (inactive)
10 | CCOc1ccccc1OCC1CNCCO1 (stereo unspecified) | 0.652% [at 35.3 µM] (inactive)
11 | N[C@@H](Cc1ccc(O)cc1)C(=O)O | -9.11% [at 6.97 µM] (inactive)
12 | O=C(CCCCC(=O)Nc1c(I)cc(I)c(C(=O)O)c1I)Nc1c(I)cc(I)c(C(=O)O)c1I | -4.39% [at 35.3 µM] (inactive)
13 | O=C1NC(c2ccccc2)(c2ccccc2)C(=O)N1COP(=O)(O)O | 4.62% [at 35.3 µM] (inactive)
14 | OCCN1CCOCC1 | -6.18% (inactive)
15 | CC(C)c1ccc(C=O)cc1 | 4.72% (inactive)
16 | COc1c2occc2c(OC)c2c(=O)cc(C)oc12 | -11.9% [at 35.3 µM] (inactive)
17 | CCCCOCCOC(=O)COc1ccc(Cl)cc1Cl | -0.214% (inactive)
18 | CCC(C(=O)OCCN1CCOC(c2ccccc2)C1C)c1ccccc1 (stereo unspecified) | -14.9% [at 35.3 µM] (inactive)
19 | C=C(C)[C@@H]1CC=C(C)CC1 | 7.43% (inactive)
20 | CC(=O)CC(=O)Nc1ccc(C)cc1C | -7.33% (inactive)
21 | c1ccc2cnccc2c1 | -1.48% (inactive)
